Measured values published in PubChem BioAssay (NCATS).
Where “and” joins values, the source holds several entries; their conditions need not be identical. Identical values can stand only once. Inconclusive results are not listed. Unmarked numbers belong to inactive results. Calls come from the whole dose curve; as a rule, active = well fitted curve in either direction with a large enough effect (not every such curve was filed as active); inconclusive = small, poorly fitted or top-dose-only effect, or another doubt; inactive = flat fitted curve, though single readings scatter.

Assay: NFAT Signaling Pathway (AID 444)
Settings: Jurkat NFAT-bla M1, carbachol, beta-lactamase ratio, 5 h; at 17.2 µM (top of the series)
Excerpt: NCGC Assay Overview: The nuclear factor of activated T cells (NFAT) family of transcription factors has been found primarily in most immune system cells and some other non-immune cells. NFAT plays the immunomodulatory role, primarily in T-cell activation and differentiation. NFAT target genes are also involved in the regulation of apoptosis and differentiation in non-immune cell types. The NFAT sequence was engineered to the upstream of the ?-lactamase reporter gene and transfected into Jurkat cells with co-transfection of muscarinic receptor1 [provided by Invitrogen Corp]. When an extracellular stimulus, such as carbachol, binds to the GPCR M1 receptor, it stimulates a signaling cascade that activates NFAT response element and ?-lactamase expression by phosphorylating the NFAT binding protein. This cell based ?-lactamase reporter gene assay can accurately monitor any changes occurring along the NFAT pathway, and can be used for screening small molecule inhibitor or activator upon activation by carbachol EC50 concentration. A small molecular library were screened in a titration series resulting in AC50s (can be either IC50s or EC50s).
NCGC Assay Protocol Summary: The cells were prepared in RPMI 1640 medium containing 0.1% dialyzed FBS and 25 mM HEPES at 1.6 x 10^6cell/ml. The assay was performed in 1536-well plate format as follows: 5 ul of cell preparation 23 nl of compounds 1ul of carbachol (final concentration 1 uM) Briefly centrifuge the plates and incubate at 37 °C for 5 hours 1 ul of CCF4 dye mixture Incubate the plates at RT for 1 hour Read the plate in EnVision plate reader (Ex= 405nm, and Em1=460nm and Em2=530nm). The %Activity was determined from the ratio of 460nm/530nm. Data normalization and AC50 calculations were accomplished using GeneData software.
% is set by controls: 0 for no effect and ±100 for the full control effect.

| SMILES | activity change, negative = inhibition |
| --- | --- |
| CC(C)NC[C@H](O)COc1ccc(CC(N)=O)cc1 | -9.34% and -0.713% |
| COc1ccc(C(=O)NCc2cccnc2)cc1C(=O)NCc1cccnc1 | -4.93% |

Same assay, conditions: Jurkat NFAT-bla M1, carbachol, beta-lactamase ratio, 5 h; at 38 µM (top of the series)

| SMILES | activity change, negative = inhibition |
| --- | --- |
| CC(C)NC[C@H](O)COc1ccc(CC(N)=O)cc1 | -2.26% and 6.34% and 5.93% |
| COc1ccc(C(=O)NCc2cccnc2)cc1C(=O)NCc1cccnc1 | -7.04% |

Same assay, conditions: Jurkat NFAT-bla M1, carbachol, beta-lactamase ratio, 5 h; at 38 µM (top of the series) unless noted

| SMILES | activity change, negative = inhibition |
| --- | --- |
| Fc1ccc(CN(C2=NCCN2)c2c(Cl)cccc2Cl)cc1 | -21.2% |
| CC(N)=O | -6.62% |
| COc1ccc2c(c1)c(CC(=O)O)c(C)n2Cc1ccc(Cl)cc1 | -4.65% |
| O=C(O)C1=CC(=C(c2ccc(O)c(C(=O)O)c2)c2ccc(O)c(C(=O)O)c2)C=CC1=O | 1.98% |
| Cn1cc(C(=O)OCC2CCN(CCNS(C)(=O)=O)CC2)c2ccccc21 | -2.1% |
| O=c1[nH]ccc2c(O)cccc12 | -6.89% |
| CNC(=O)c1cc2c(cn1)[nH]c1ccccc12 | -1.62% |
| COc1ccccc1N1CCN(CCCCNC(=O)c2ccc3ccccc3c2)CC1 | -13.3% |
| C=CC[C@H](N)C(=O)O | 2.66% |
| CC1CNCCN1S(=O)(=O)c1cccc2cnccc12 (stereo not given) | 4.83% [at 17.2 µM] |
| C=CCn1c(=O)c2c(nc(-c3ccc(S(=O)(=O)O)cc3)n2C)n(C)c1=O | -1.07% |
| CCN(c1nc(N)c(C(=O)N=C(N)N)nc1Cl)C(C)C | -3.34% |
| O=C(O)C1=CCCNC1 | 3.92% |
| COc1ccccc1N1CCN(CCN(C(=O)c2ccc(F)cc2)c2ccccn2)CC1 | -0.748% |
| Oc1ccc(Cn2cc[nH]c2=S)cc1 | 3.63% |
| NC(=Nc1ccccc1)NC(=O)c1nc(Cl)c(N)nc1N | 21.6% |
| N=C(N)SCCN | -0.506% |
| NCCCCN=C(N)N | -4.07% |

| SMILES | activity change, negative = inhibition |
| --- | --- |
| N=C(N)c1ccccc1 | -2.62% |
| CN[C@H](CC(=O)O)C(=O)O | 0.454% |
| O=C(O)C1=CCNCC1 | -0.658% |
| NCCS(=O)O | 3.37% |
| COc1cc2c(CCNC(C)=O)c[nH]c2cc1O | 3.14% |
| O=c1[nH]c2cc(Cl)ccc2c(O)c1-c1ccc(Oc2ccccc2)cc1 | -0.707% |
| CCN(CC)CCOC(=O)c1cc(Cl)c(N)cc1OC | -3.84% |
| O=c1onc2n1-c1cc(Br)ccc1OC2 | 3.41% |
| CCCCCCC/C=C\CCCCCCCCC(=O)O | -3.56% |
| NS(=O)(=O)c1cccc2c1c([N+](=O)[O-])cc1nc(O)c(O)nc12 | 5.62% |
| CCSC(=N)N | 1.19% |
| C#CCn1c(=O)c2c(ncn2C)n(C)c1=O | 5.67% |
| O=C(O)Cc1ccc(O)c(O)c1 | 12.7% |
| NC(=O)CNCCC(c1ccccc1)c1ccccc1 | 1.39% |
| COc1ccccc1N1CCN(CCCCN2C(=O)c3ccccc3C2=O)CC1 | -20.4% |
| O=c1[nH]c(=S)[nH]c(-c2ccccc2)c1Cc1c(O)ccc2ccccc12 | 15.8% [at 7.69 µM] |
| CN1CCN(c2nc3cc(C(F)(F)F)ccc3n3cccc23)CC1 | 28.4% |
| O=C(O)c1cc(=O)cc(C(=O)O)[nH]1 | -5.4% |
